ATXN2 expr inh = reduces ATXN2 reporter expression in HEK-293 cells | AID 1745845 | Potency, µM (doses to about 57 µM), without a hit: at the top dose activity change, negative = inhibition, usual class: inhibitors | HEK-293 ATXN2-luciferase reporter, luminescence, 24 h | 360,000 compounds, 0.72% hits; also: % is scaled to controls: 0 for no effect and ±100 for the full control effect; nearly all actives have a fitted effect of over 55% in size
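qHTS (up to 57 uM final) was run with 24 h compound exposure of reporter cells at 37 °C. Each well was multiplexed: SteadyGlo luminescence measured ATXN2-luciferase expression after a fluorogenic Gly-Phe-AFC viability readout (25 uM final).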
S2 tox = cell viability loss in ATXN counter-screen; S2 cells (HEK-293 line with an ATXN2-luciferase reporter) viability, CellTiter-Fluor protease fluorescence, 24 h; Potency, µM (series often up to 56.7 µM), actives largely listed as cytotoxic; 400,000 compounds, 0.49% hits; AID 651635; also: nearly all actives have a fitted effect of over 40% in size
A549 tox-1 = kills or reduces viability of A549 cells in Nrf2 counter-screen; A549 ARE-Fluc cells, CellTiter-Fluor viability, 18-24 h; Potency, µM (highest dose often 46 µM), for the others: at the top dose activity change, negative = cytotoxicity, actives largely listed as inhibitors; 390,000 compounds, 0.16% hits; AID 504648; also: % is scaled to controls: 0 for no effect and ±100 for the full control effect
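A549 ARE_Fluc cells in 5% FBS OPTI-MEM were exposed to compounds in concentration-response for 18-24 h at 37 deg C. Viability was read by CellTiter-Fluor fluorescence (Ex 405/Em 525) after 30 min, before the luciferase read.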
Nrf2 inh = inhibitors of Nrf2 signaling | AID 504444 | 360,000 compounds, 2.1% hits | A549 ARE-Fluc reporter, luciferase luminescence, 18-24 h | Potency, µM (titrated, usually from 46 µM), for the others: at the highest dose activity change, negative = inhibition, most hits filed as inhibitors; also: % is scaled to controls: 0 for no effect and ±100 for the full control effect; nearly all actives have a fitted effect of over 60% in size
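Reporter: ARE-Fluc in A549. Exposure: 18-24 h, 37 °C, 5% CO2, 5% FBS OPTI-MEM. Readouts: fluorescent cytotoxicity (CellTiter-Fluor), then luminescent Nrf2 signal after BugLite.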
Nrf2 ARE act = activates Nrf2 signaling; AREc32 ARE-luciferase reporter (MCF7-derived line), luminescence, 24 h; Potency, µM (series often up to 46.1 µM), without a hit: at the top dose activation, usual class: activators; 410,000 compounds, 0.31% hits; also: % of control where 0% means no effect; nearly all actives have a fitted effect of over 65% in size
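Nrf2 activation is followed as ARE-luciferase induction in the AREc32 line after one day of compound treatment; luminescence is read with Steady-Glo.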
FLuc enzyme inh = blocks purified firefly luciferase in Nrf2 counterscreen. shares compounds with Nrf2 inh. purified firefly luciferase, luminescence inhibition. Potency, µM (top dose mostly 57.5 µM), without a hit: at the highest dose activity change, negative = inhibition, actives largely listed as inhibitors. 1,400 compounds, 4% hits. AID 720522; also: % is scaled to controls: 0 for no effect and ±100 for the full control effect; nearly all actives have a fitted effect of over 65% in size
Target sequence (P08659 whole entry, looked up): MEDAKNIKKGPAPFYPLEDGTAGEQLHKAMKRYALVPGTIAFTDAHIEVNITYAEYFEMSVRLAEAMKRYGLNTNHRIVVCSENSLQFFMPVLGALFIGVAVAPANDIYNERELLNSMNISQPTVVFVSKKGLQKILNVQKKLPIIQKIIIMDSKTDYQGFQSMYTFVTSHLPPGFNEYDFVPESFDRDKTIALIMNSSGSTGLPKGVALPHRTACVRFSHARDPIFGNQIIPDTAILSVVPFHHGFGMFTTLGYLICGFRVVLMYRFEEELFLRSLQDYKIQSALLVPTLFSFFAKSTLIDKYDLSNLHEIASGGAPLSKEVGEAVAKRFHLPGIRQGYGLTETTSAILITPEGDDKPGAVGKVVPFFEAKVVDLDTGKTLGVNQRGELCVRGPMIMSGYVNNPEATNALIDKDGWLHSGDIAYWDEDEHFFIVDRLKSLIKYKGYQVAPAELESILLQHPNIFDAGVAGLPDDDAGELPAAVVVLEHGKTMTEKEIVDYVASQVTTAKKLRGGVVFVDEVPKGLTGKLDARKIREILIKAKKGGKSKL
A549 tox-2 = toxic to A549 ARE-Fluc cells in Nrf2 counterscreen; shares compounds with Nrf2 inh; A549 ARE-Fluc cells, cytotoxicity counterscreen; Potency, µM (series often up to 46.1 µM), for the others: top-dose activity change, negative = cytotoxicity, usual class: inhibitors; 1,400 compounds, 2% hits;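 also: cells exposed to compounds for 18 to 24 hours; % is scaled to controls: 0 for no effect and ±100 for the full control effect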
ARE-Fluc inh = Nrf2 inhibition confirmed, A549 ARE-luciferase | shares compounds with Nrf2 inh | A549 ARE-firefly luciferase reporter, luminescence | Potency, µM (highest dose often 46.1 µM), for the others: at the highest dose activity change, negative = inhibition, most hits filed as inhibitors | 1,400 compounds, 74% hits; also: % is scaled to controls: 0 for no effect and ±100 for the full control effect; nearly all actives have a fitted effect of over 65% in size
* marks the source's active call; other numbers are inactive results; i = inactive; ? = inconclusive; · = no result given; ! = not confirmed by another sample; [ ] = remark or other dose. The list is not random: actives were taken first. Their share in the collection is about 2.9%. Calls follow the shape of the dose curve; as a rule, active = well fitted curve in the direction sought with a large enough effect; inconclusive = small, poorly fitted or top-dose-only effect, or another doubt; inactive = no such curve, though single readings can be large; an effect the other way counts as inactive or inconclusive. Potency is read from the fitted curve at half-maximal effect.

SMILES	ATXN2 expr inh	S2 tox	A549 tox-1	Nrf2 inh	Nrf2 ARE act	others
COC(=O)[C@@]12CCCCN1[C@H](c1ccc(-c3ccc(Cl)c(Cl)c3)c(OC)c1)[C@@H]1C(=O)N(C)C(=O)[C@@H]12	1%	i	-14%	21µM*	-1%
Cc1ccc(-c2cc(-c3ccccc3)cc(-c3ccccc3)[n+]2-c2ccccc2)cc1	3.5µM*	13µM*	?	18µM*	-3%
CCOC(=O)[C@]12Cc3cc(Cl)ccc3[C@H]1N(CC(=O)OC)C(=O)c1ccccc12	7.1µM*	7.9µM*	·	·	-3%
CCOC(=O)[C@]12Cc3cc(OC)ccc3[C@H]1N(Cc1ccccc1)C(=O)c1cc(OC)ccc12	2%	?	·	·	0%
CN(C)C(=S)SSC(=S)N(C)C	?	22µM*	-4%	7%	-3%
Cc1c(-c2ccc(Br)cc2)c(=O)oc2ccc(OC(=O)N3CCOCC3)cc12	·	·	?	·	6%
C=CCc1cc(OC)c2c(c1)OCO2	5%	i	0%	3%	0%
CN[C@H]1C[C@@H](N)[C@H](O)[C@@H](O[C@@H]2O[C@H](CO)[C@H](O)[C@@H]3OC4(O[C@H]23)O[C@H](C(N)CO)[C@H](O)[C@H](O)[C@H]4O)[C@@H]1O (stereo partly drawn)	·	i	·	·	·
N#Cc1cc2c(nc1SCC(=O)Nc1cccc(C(F)(F)F)c1)C1CCN2CC1	-3%	i	-14%	21µM*	2%
O=C(c1ccc(Cl)cc1)c1cn(Cc2ccccc2)c2cc3c(cc2c1=O)OCCO3	0%	i	-27%	?	0%
CCOc1ccc(N2C(=O)/C(=C/c3ccco3)C(=O)NC2=S)cc1	·	i	?	-13%	0%
CC(=O)Nc1ccc(OC[C@](C)(O)C(=O)Nc2ccc([N+](=O)[O-])c(C(F)(F)F)c2)cc1	4%	·	·	·	·
COC(=O)C1=C(c2cc3ccccc3s2)C[C@@H]2CC[C@H]1N2C(=O)NCC1CC1	-12%	?	-15%	18µM*	1%
Cc1ccc(C(=O)Oc2cc(N)n(S(=O)(=O)c3ccc(F)cc3)n2)cc1	-13%	i	8%	1.8µM*	-2%	FLuc enzyme inh=-17%;A549 tox-2=-7%;ARE-Fluc inh=1.6µM*
Cc1ccc(Cn2cc(C=O)c3ccccc32)cc1	?	?	-3%	-22%	3%
C[C@]12CC[C@H]3[C@@H](CCC4=CC(=O)CC[C@@]43C)[C@@H]1CC[C@@H]2C(=O)O	7%	i	·	·	·
CNC(=O)c1cccn(Cc2cc(C(F)(F)F)cc(C(F)(F)F)c2)c1=O	-21%	?	-19%	5.2µM*	7%
COc1ccc(C[C@H]2NC[C@H](O)[C@H]2OC(C)=O)cc1	0.1µM*	?	?	0.12µM*	-1%	FLuc enzyme inh=-18%;A549 tox-2=1%;ARE-Fluc inh=7.3µM*
CNC(=O)c1cccn(Cc2ccc(C(F)(F)F)cc2)c1=O	34%	i	9%	?	?
CC(=O)O[C@@]12CO[C@H]1C[C@H](O)[C@@]1(C)C(=O)[C@H](O)C3=C(C)[C@@H](O)C[C@@](O)([C@@H](OC(=O)c4ccccc4)[C@@H]21)C3(C)C	-7%	·	·	·	·
C=C1C(O)[C@@H]2O[C@]3(CC[C@H](/C=C/C(C)[C@@H]4CC(C)=CC5(O[C@H](C[C@@](C)(O)C(=O)O)CCC5O)O4)O3)CC[C@H]2O[C@@H]1C(O)CC(C)[C@H]1OC2(CCCCO2)CCC1C (stereo partly drawn)	0.32µM*	?	?	?	-3%
Cc1ccsc1C(=O)C1CCCN(Cc2cnc(N3CCOCC3)s2)C1 (stereo not drawn)	-18%[11.3 µM]	i	?	18µM*	2%
CCCNC(=O)N1[C@H]2CC[C@@H]1C(C(=O)OC)=C(c1ccc(-c3ccccc3)c(F)c1)C2	?	?	0%	16µM*	4%
CC1=CC(O)C(O)C2(C)C1CC1OC(=O)C(O)C3C(C)C(O)C4(O)OCC13C42 (stereo not drawn)	10%	i	-20%	2.9µM*	0%	FLuc enzyme inh=-2%;A549 tox-2=-24%;ARE-Fluc inh=5.2µM*
O=[N+]([O-])c1ccc(C(c2ccc([N+](=O)[O-])cc2)c2ccc([N+](=O)[O-])cc2)cc1	32µM*	?	-24%	23µM*	6%
SMILES	ATXN2 expr inh	S2 tox	A549 tox-1	Nrf2 inh	Nrf2 ARE act	others
O=C1NC2C(=CC(O)C(O)C2O)c2cc3c(c(O)c21)OCO3 (stereo not drawn)	?	?	?	0.26µM*	-2%	FLuc enzyme inh=1%;A549 tox-2=?
CCOC(=O)[C@]12Cc3cc(Cl)ccc3[C@H]1N(Cc1ccccc1)C(=O)c1cc(OC)ccc12	18µM*	13µM*	·	·	-3%
CCC1(CCC(C)C)C(=O)NC(=O)NC1=O	5%[116 µM]	i	·	·	·
O=C(NCCSc1c(-c2ccccc2)[nH]c2ccccc12)c1ccc(S(=O)(=O)N2CCOCC2)cc1	-32%	?	-14%	-30%[9.27 µM]	6%
CCOc1ccc(N2C(=O)/C(=C\c3cccs3)C(=O)NC2=S)cc1	32µM*	35µM*	?	?	2%
Cc1cccc(C)c1-n1nnnc1C(c1cc2ccccc2o1)N1CCC(n2c(=O)[nH]c3ccccc32)CC1 (stereo not drawn)	5.6µM*	?	·	·	4%
CCOC(=O)c1ccc(N2C(=O)c3n[nH]c(-c4cccs4)c3C2c2ccc(OC)cc2OC)cc1 (stereo not drawn)	8%	i	-20%	?	-1%
N#Cc1cccc(NC(=O)CSc2nc3c(cc2C#N)N2CCC3CC2)c1	15%	·	5%	?	3%
O=C1NC2C(O)C(O)C(O)C(O)C2c2cc3c(c(O)c21)OCO3 (stereo not drawn)	0%	?	1.2µM*	0.92µM*	-2%	FLuc enzyme inh=3%;A549 tox-2=?;ARE-Fluc inh=1.3µM*
COC(=O)c1cn(S(=O)(=O)c2ccccc2)c2ccccc12	-96%	?	3%	-16%	3%
CC(C)NCC(O)c1ccc([N+](=O)[O-])cc1 (stereo not drawn)	-2%	i	·	·	·
CCC1(c2cnc[nH]2)Cc2ccccc2C1	1%	i	·	·	·
CC1=C(O)C(=O)C=C2C1=CC=C1C2(C)CCC2(C)C3CC(C)(C(=O)O)CCC3(C)CCC12C (stereo not drawn)	4.5µM*	5.6µM*	?	18µM*	-3%

Screening results deposited in PubChem BioAssay by National Center for Advancing Translational Sciences (NCATS).
